Source: PubChem BioAssay AID652257 (The Scripps Research Institute Molecular Screening Center, 2013)
About 4,800 (1.3%) of roughly 370,000 compounds were called active.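 How the source made its calls: active means inhibition above about 21% made by adding two undisclosed values (limit read from the data); inactive means the rest.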 Only a selection was taken, and actives are over-represented in it overall.

Biological target: Protein arginine N-methyltransferase 1 (Homo sapiens) (UniProt Q99873)
Experiment: human PRMT1 activity-probe blockers – biochemical, fluorescence polarization, primary screen (AID 652257)
Settings: recombinant PRMT1, activity-based probe fluorescence polarization; at 2.79 µM; stronger effect = higher value

Sequence of Protein arginine N-methyltransferase 1 (Homo sapiens) (Q99873 whole entry, looked up): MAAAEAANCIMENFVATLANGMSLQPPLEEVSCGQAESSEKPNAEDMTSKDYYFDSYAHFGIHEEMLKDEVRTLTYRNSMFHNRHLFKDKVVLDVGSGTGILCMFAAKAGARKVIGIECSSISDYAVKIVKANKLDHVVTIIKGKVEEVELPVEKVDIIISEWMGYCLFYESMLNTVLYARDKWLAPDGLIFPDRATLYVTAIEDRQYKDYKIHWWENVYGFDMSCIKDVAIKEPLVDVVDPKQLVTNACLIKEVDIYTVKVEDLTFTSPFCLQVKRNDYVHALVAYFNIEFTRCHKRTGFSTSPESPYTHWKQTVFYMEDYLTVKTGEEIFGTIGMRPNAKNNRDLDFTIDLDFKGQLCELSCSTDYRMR

Row | SMILES | inhibition
1 | CCOC(=O)C1=C(C)NC2=C(C(=O)CC(C)(C)C2)C1c1ccc2c(c1)OCO2 (stereo not given) | -1.8% (inactive)
2 | Cc1cc2nc(-c3ccco3)c(Cc3cccc(F)c3)n2c(C)c1Br | 36.5% (active)
3 | COc1ccc(/C=N/n2c(C)cc(C)cc2=O)cc1 | -4.04% (inactive)
4 | O=C1CCCCC1Sc1ccc(Cl)cc1[N+](=O)[O-] (stereo not given) | 48.8% (active)
5 | O=C(NN1C(=O)C2C3C=CC(O3)C2C1=O)c1ccncc1 (stereo not given) | 3.88% (inactive)
6 | CCN1/C(=C\c2ccc3ccccc3[n+]2CC)Sc2cc(C)ccc21 | -5.01% (inactive)
7 | CCCCC(=O)N[C@@H]1CC[C@@]23CCCN2C(=O)CCC[C@H]3[C@H]1C | -1.5% (inactive)
8 | COc1ccccc1C1C(C#N)=C(N)Oc2c1c(-c1ccccc1)nn2-c1ccccc1 (stereo not given) | 5.44% (inactive)
9 | O=C(CSc1nnc(-c2cccc(Cl)c2)n1Cc1ccco1)Nc1ccc(OCc2ccccc2)cc1 | -2.9% (inactive)
10 | O=C(OC12CC3CC(CC(C3)C1)C2)c1ccc(NCc2cc(O)ccc2O)cc1 | 19.5% (inactive)
11 | CC1(c2ccccc2Cl)NC(=O)N(CC(=O)NC(=O)NCc2ccco2)C1=O (stereo not given) | 5.3% (inactive)
12 | O=C(NCCC1=CCCCC1)C1CCN(S(=O)(=O)c2ccc(Cl)s2)CC1 | 2.95% (inactive)
13 | CNC(=S)NNC(=O)c1oc2nc(-c3ccccc3)cc(-c3ccco3)c2c1N | 21.9% (active)
14 | Cc1cccc(C(=O)NC(=S)N2CCN(c3ccc([N+](=O)[O-])cc3)CC2)c1 | -2.54% (inactive)
15 | C=CCC(NCc1ccco1)c1ccc(OC)cc1 (stereo not given) | -0.85% (inactive)
16 | CCOc1ccc(S(=O)(=O)N2CCC(C(=O)NCC(=O)Nc3cccc(Cl)c3C)CC2)cc1 | -4.55% (inactive)
17 | CCCC[C@H]1C2CC(OC(=O)NCc3ccccc3)C(C2)[C@H]2CCCCN21 (stereo not given in full) | 1.74% (inactive)
18 | COc1ccc(Cl)cc1NS(=O)(=O)c1cccc(C(=O)NC2CCC(O)CC2)c1 (stereo not given) | -6.68% (inactive)
19 | COc1cc(C(=O)N/C(=C\c2cn(C)c3ccccc23)C(=O)N2CCOCC2)cc(OC)c1OC | 4.22% (inactive)
20 | COc1ccc(Cn2ccc3ccc(-c4ccc5ccn(Cc6ccccc6C)c5c4)cc32)cc1 | 5.02% (inactive)
21 | CC(C)CNc1cccc2c1S(=O)(=O)N(Cc1cn(Cc3ccc(Cl)cc3)nn1)Cc1ccccc1O2 | -5.99% (inactive)
22 | COc1ccc(-n2c(COc3ccccc3)nnc2SCC(=O)Nc2ccc3c(c2)OCO3)cc1 | 0.3% (inactive)
23 | COC(CNC(=O)[C@H](Cc1ccccc1)NC1(C(=O)NC2CCCCC2)CCCCC1)OC | -5.82% (inactive)

Row | SMILES | inhibition
24 | CCCCN1CC(CO)Oc2cccc(F)c2S1(=O)=O (stereo not given) | -3.97% (inactive)
25 | Cc1cccc(NC(=O)CSC(N)=O)c1C | 35.8% (active)
26 | O=C(COC(=O)c1ccc2ncsc2c1)Nc1ccc(Cl)cc1 | 14.3% (inactive)
27 | C[C@@H]1ON(C)[C@H]2C[C@H]3c4[nH]c5cccc(-c6ccc7c(c6)OCO7)c5c4CCN3C[C@@H]12 | -2.89% (inactive)
28 | CN(C)Cc1cn(-c2ccc(-c3noc4c3C(=O)N(CC(=O)N3CCOCC3)CC4)cc2)nn1 | 3.49% (inactive)
29 | CCOc1ccc(NC(=O)CCCCCN2C(=O)[C@@H]3Cc4ccccc4CN3C2=O)cc1 | 0.46% (inactive)
30 | COc1ccccc1CCNC(=O)C1CCN(c2nc(C)cc(C)n2)CC1 | 1.67% (inactive)
31 | COc1ccc(N/N=C2/CCCCC2=O)cc1 | 32.7% (active)
32 | Cc1cc(C)c(S(=O)(=O)NN=C2c3ccccc3[C@H]3Cc4csc[n+]4[C@@H]23)c(C)c1 | 52.5% (active)
33 | COc1ccc(C(=O)NN2C(=O)C3C(c4ccccc4)C=CC(c4ccccc4)C3C2=O)cc1 (stereo not given) | -3.24% (inactive)
34 | Cn1c(C(=O)NCCCN2CCCCC2)cc2sccc21 | -0.77% (inactive)
35 | CC1CN(/C=C/C(=O)C(F)(F)F)CC(C)O1 (stereo not given) | -0.81% (inactive)
36 | Nc1ccccc1C(=O)NC1CCCCNC1=O (stereo not given) | -3.31% (inactive)
37 | CSc1ccccc1NC(=O)CN(C)CC(=O)Nc1ccc(Cl)cc1[N+](=O)[O-] | -1.57% (inactive)
38 | Cc1c(NC(=S)NCc2ccc(F)cc2)cccc1[N+](=O)[O-] | 4.29% (inactive)
39 | FC(F)(F)c1cccc(NC(=S)OC2CCC23CCC(c2ccccc2)CC3)c1 (stereo not given) | -5.1% (inactive)
40 | O=S(=O)(Cc1nnnn1-c1ccc(Br)cc1)c1ccc(F)cc1 | -3.12% (inactive)
41 | N#C/C(=C\c1ccccc1)c1n[nH]c(Cn2cncn2)n1 | -3.96% (inactive)
42 | CN(C)S(=O)(=O)c1cccc(-c2nn(-c3ccccc3)cc2/C=C2\SC(=S)N(CC(=O)O)C2=O)c1 | 28.2% (active)
43 | O=S1(=O)c2ccc(N3CCN(Cc4ccccc4F)CC3)cc2Oc2ccccc2CN1Cc1cn(Cc2ccc(Cl)cc2)nn1 | -3.79% (inactive)
44 | Cc1cccc(NC(=O)c2sc3nc(N4CCOCC4)c4c(c3c2N)CCCC4)c1 | 33% (active)
45 | CCOC(=O)C1CCN(C(=O)C(C)(C)NC(=O)Nc2ccccc2Cl)CC1 | -1.31% (inactive)
46 | CCOC(=O)Nc1ccc(S(=O)(=O)N(C)C(C)C)cc1 | 1.03% (inactive)

Row | SMILES | inhibition
47 | COc1cc(Cl)cc(C2NC(=O)NC(C)=C2C(=O)NCc2ccccc2)c1O (stereo not given) | 0.85% (inactive)
48 | CC(=O)N1CC(C)c2scc(C)[n+]2-c2ccccc21 (stereo not given) | 53.9% (active)
49 | O=C(CSc1ncn[nH]1)Nc1ccnc2ccccc12 | 0.32% (inactive)
50 | Cc1cc(C(=O)OCC(=O)c2c(N)n(C)c(=O)n(C)c2=O)c(C)o1 | -0.81% (inactive)
51 | COc1ccccc1C(=O)NN1C(=O)C2C3C=CC(O3)C2C1=O (stereo not given) | 35.6% (active)
52 | COc1ccc(NC(=O)C2C3CCC(O3)C2C(=O)O)cc1OC (stereo not given) | 1.91% (inactive)
53 | NC(=O)c1ccc(NC(=O)COC(=O)c2c3c(nc4ccccc24)/C(=C\c2ccc4c(c2)OCO4)CCC3)cc1 | 141% (active)
54 | O=C(NCC1COc2ccccc2O1)c1ccc(NC(=O)c2cc(F)ccc2F)cc1 (stereo not given) | 4.4% (inactive)
55 | OCCN1CCN(C(=S)c2ccc(-c3ccccc3)cc2)CC1 | 32% (active)
56 | O=C(NCc1cccs1)C1CCCN(S(=O)(=O)c2ccc([N+](=O)[O-])cc2)C1 (stereo not given) | 0.46% (inactive)
57 | CSCCNC(=O)c1ccc2nc(Cc3ccccc3F)oc2c1 | 3.93% (inactive)
58 | CCCOc1ccc(C(=O)C(CCC(CNCC)C(=O)c2ccc(OCCC)cc2)CNCC)cc1 (stereo not given) | -1.8% (inactive)
59 | COc1ccccc1CNC(=O)C1CCN(S(=O)(=O)c2ccc3c(c2)CC(C)N3C(=O)C2CC2)CC1 (stereo not given) | 0.46% (inactive)
60 | O=C(COc1ccccc1O)NC1CCCC1 | 3.06% (inactive)
61 | O=C(Cc1ccc(-c2ccccc2)cc1)NC(c1ccccc1)c1ccccc1 | 44.1% (active)
62 | CC(=O)Nc1ccc(N2C(=O)CC(Sc3nccc(C)n3)C2=O)cc1 (stereo not given) | 15.5% (inactive)
63 | Cc1ccc(-n2c(SCC(=O)Nc3ccc(S(=O)(=O)Nc4nccs4)cc3)nnc2-c2ccccn2)cc1 | -1.31% (inactive)
64 | CSc1sc(C(=O)NC(=O)NCc2cccnc2)c(C)c1-c1ccon1 | 1.09% (inactive)
65 | Cc1nc2sc(C(c3ccco3)N3CCOCC3)c(O)n2n1 (stereo not given) | 49.8% (active)
66 | C=CCN(C(=O)[C@@H](CCCC)[C@@H](O)c1ccc(Cl)cc1)c1ccccc1 | -0.47% (inactive)
67 | CCCC(=O)NC(Nc1ccccc1OC)C(Cl)(Cl)Cl (stereo not given) | 1.36% (inactive)
68 | COc1ccccc1NC(=O)COC(=O)COc1ccccc1F | -0.97% (inactive)
69 | Cc1ccc(-c2nnc(SCC(=O)Nc3ccc(Oc4ccccc4)cc3)n2Cc2ccco2)cc1 | 4.18% (inactive)

Row | SMILES | inhibition
70 | CCc1c(O)nc(SCC(=O)Nc2ccccc2)n(C(C)CC)c1=O (stereo not given) | 17% (inactive)
71 | CN(C)c1ccc(CNC(=O)CN2C(=O)COc3ccc(S(=O)(=O)N4CCCC4)cc32)cc1 | -4.13% (inactive)
72 | CC(=O)NCCc1ccc(S(=O)(=O)N(C)C2CCS(=O)(=O)C2)cc1 (stereo not given) | -0.5% (inactive)
73 | Clc1ccc(-n2c(COc3ccccc3)nnc2SCc2nc3ccccc3[nH]2)cc1 | 4.16% (inactive)
74 | O=C(COc1ccc([N+](=O)[O-])cc1Cl)Nc1ccc2[nH]c(=O)[nH]c2c1 | 1.93% (inactive)
75 | CCCNC(=O)Nc1ccc2c(c1)C(=O)N(C)[C@H]1CC[C@H](CC(=O)NCC3CCCCC3)O[C@@H]1CO2 | 1.64% (inactive)
76 | O=C(NC(=S)Nc1ncccn1)c1ccccc1Br | 21.4% (active)
77 | COc1ccc(N2CCN(CCNS(=O)(=O)c3ccc(Cl)s3)CC2)cc1 | -1.47% (inactive)
78 | CCCCOCCCNC(=O)C[C@H]1C[C@@]2(C(=O)OC)C(=C[C@H](C(C)(C)C)O[C@@H]2C)N(CCc2ccc(OC)c(OC)c2)C1=O | -3.25% (inactive)
79 | COC(=O)C1CN(Cc2cn(Cc3ccc(F)cc3)nn2)CCS(=O)(=O)N1Cc1ccc(Cl)cc1 (stereo not given) | -0.68% (inactive)
80 | Cc1cccc(N2CCC(NCc3c(C(=O)N4CCCCC4)nc4c(C)cccn34)CC2)c1 | 7.11% (inactive)
81 | O=C(OC12CCCN(C1)/C(=C/c1ccccc1)C2)c1ccco1 (stereo not given) | -3.75% (inactive)
82 | N#Cc1ccc(OC[C@@H](O)CN2CCC(C(O)(c3ccccc3)c3ccccc3)CC2)c(F)c1 | -0.03% (inactive)
83 | C[C@H]1CN([C@@H](C)CO)S(=O)(=O)c2ccc(Br)cc2O[C@H]1CN(C)C(=O)c1cnccn1 | -6.2% (inactive)
84 | CCCCCCCCNS(=O)(=O)/C=C/c1cc(C)ccc1CNC(=O)OC(C)(C)C | -0.82% (inactive)
85 | Cc1ccc(CN2CCCCC(NC(=O)C3CCCCC3)C2=O)cc1 (stereo not given) | -3.29% (inactive)
86 | CC(=O)N1CCN(C(=O)c2cc(-c3ccc(C)o3)nc3ccccc23)CC1 | 32.5% (active)
87 | O=C1C(Cl)=C(Oc2ccccc2)C(=O)c2ccccc21 | 88.5% (active)
88 | Fc1ccc(COc2ccc(-c3nnco3)cc2)cc1 | 2.4% (inactive)
89 | COC(=O)[C@@]12C[C@@H](CC(=O)NCCCCc3ccccc3)C(=O)N(CCc3ccc(OC)c(OC)c3)C1=CCC(C)(C)C2 | 3.69% (inactive)
90 | CCN(CC)CCNS(=O)(=O)c1ccc(/C=C/C(=O)O)cc1 | 4.48% (inactive)
